Legend:
Experiment in all cases: DAPPL (digital affinity profiling via proximity ligation, sequencing); 10 mM Tris-HCl pH 7.5, 50 mM NaCl, 1 mM DTT, 4% glycerol, room temperature, 30 min; GST-TFs on glutathione beads, 16-mer random dsDNA library, 0.1% formaldehyde crosslink after washing; high values mean tight binding
Conditions in all cases: protein: recombinant; tags: N-terminal GST; dsDNA, one strand shown
FLI1 = target: T1, FLI1 (Homo sapiens, UniProt Q01543 1-452)
T1 sequence: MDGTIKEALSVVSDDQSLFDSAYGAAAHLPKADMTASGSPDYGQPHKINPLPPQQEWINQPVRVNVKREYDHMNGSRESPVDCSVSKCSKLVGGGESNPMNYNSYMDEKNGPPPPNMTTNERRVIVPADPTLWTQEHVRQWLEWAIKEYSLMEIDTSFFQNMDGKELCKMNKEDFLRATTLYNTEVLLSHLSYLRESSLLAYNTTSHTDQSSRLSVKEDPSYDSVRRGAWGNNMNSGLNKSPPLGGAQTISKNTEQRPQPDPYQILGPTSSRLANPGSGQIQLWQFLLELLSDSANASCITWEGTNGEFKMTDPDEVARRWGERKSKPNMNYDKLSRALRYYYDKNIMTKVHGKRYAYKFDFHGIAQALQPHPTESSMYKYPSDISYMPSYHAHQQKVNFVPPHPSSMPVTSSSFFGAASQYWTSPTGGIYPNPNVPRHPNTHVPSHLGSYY
Procedure, shortened: (§1)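 Binding signal is defined as a hexamer's read frequency for one factor over its frequency for the tag-only sample. To obtain reads, GST-fused human transcription factors were expressed in yeast, captured on glutathione beads, barcoded with DNA and pooled with that sample. Pools met 200 nmole of a 16-mer random double-stranded DNA library in Tris/NaCl/DTT/glycerol buffer for 30 min at room temperature before washing, 0.1% formaldehyde crosslinking, proximity ligation (BsaI/T4 ligase, 1 h, 37 °C), PCR and Illumina NextSeq500 sequencing.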

ELK1 = target: T2, ELK1 (Homo sapiens, UniProt P19419 1-428)
T2 sequence: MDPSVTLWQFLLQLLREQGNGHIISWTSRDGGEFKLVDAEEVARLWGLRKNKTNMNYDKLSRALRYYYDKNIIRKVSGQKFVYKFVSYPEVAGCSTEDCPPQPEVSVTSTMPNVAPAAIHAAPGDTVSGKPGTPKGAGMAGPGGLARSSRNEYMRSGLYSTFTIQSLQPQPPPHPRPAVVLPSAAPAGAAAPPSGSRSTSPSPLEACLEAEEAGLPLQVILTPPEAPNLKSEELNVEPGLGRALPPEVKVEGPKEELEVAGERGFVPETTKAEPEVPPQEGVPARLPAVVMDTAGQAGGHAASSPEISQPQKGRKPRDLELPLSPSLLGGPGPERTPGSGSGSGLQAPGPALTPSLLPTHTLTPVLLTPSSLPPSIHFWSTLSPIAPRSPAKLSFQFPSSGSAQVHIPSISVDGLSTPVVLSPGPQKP
Procedure, shortened: as §1

GABPA = target: T3, GABPA (Homo sapiens, UniProt Q06546 1-454)
T3 sequence: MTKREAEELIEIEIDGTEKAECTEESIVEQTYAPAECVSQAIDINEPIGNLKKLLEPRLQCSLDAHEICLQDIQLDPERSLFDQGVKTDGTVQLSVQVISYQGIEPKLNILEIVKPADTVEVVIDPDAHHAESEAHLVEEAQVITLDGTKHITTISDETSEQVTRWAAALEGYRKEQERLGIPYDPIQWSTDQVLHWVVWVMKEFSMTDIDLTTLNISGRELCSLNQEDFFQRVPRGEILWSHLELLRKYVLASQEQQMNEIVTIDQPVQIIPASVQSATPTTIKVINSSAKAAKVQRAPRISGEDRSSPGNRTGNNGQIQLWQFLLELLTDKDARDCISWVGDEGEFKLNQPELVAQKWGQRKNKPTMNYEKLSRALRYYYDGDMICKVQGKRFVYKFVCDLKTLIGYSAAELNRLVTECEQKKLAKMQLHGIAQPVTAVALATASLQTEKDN
Procedure, shortened: as §1

ERG = target: T4, ERG (Homo sapiens, UniProt P11308 1-479)
T4 sequence: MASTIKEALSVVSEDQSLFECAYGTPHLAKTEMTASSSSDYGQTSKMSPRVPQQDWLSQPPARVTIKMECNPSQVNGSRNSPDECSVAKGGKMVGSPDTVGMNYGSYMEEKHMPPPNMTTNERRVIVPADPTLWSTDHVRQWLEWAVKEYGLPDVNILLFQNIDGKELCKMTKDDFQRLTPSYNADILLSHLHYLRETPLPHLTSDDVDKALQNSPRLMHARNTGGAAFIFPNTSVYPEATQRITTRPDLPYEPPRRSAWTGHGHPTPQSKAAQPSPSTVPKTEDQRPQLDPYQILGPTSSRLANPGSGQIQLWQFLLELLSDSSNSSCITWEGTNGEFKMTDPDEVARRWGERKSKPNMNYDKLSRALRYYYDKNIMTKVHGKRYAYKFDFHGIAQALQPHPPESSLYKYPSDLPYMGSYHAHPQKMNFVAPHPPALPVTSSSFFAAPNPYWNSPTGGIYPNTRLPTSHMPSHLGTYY
Procedure, shortened: as §1

ELF1 = ELF1 (Homo sapiens, UniProt P32519 1-619)
Sequence of ELF1 (P32519 whole entry): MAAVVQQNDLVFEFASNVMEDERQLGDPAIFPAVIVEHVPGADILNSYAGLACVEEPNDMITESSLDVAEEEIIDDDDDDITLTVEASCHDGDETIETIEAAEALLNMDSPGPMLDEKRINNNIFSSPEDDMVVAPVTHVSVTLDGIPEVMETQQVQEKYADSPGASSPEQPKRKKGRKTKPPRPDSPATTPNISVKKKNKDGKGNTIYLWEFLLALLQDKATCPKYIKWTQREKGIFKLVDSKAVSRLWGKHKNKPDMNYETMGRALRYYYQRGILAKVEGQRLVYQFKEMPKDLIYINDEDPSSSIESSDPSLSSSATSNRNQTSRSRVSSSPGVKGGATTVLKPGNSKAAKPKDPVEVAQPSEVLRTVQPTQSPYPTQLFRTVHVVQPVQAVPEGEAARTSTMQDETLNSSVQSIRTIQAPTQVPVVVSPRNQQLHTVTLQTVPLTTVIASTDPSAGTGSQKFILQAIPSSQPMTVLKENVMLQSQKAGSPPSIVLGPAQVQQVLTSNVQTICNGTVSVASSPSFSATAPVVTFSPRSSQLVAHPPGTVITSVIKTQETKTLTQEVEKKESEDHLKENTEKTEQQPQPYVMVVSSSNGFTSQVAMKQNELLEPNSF
Procedure, shortened: as §1

EHF = target: T5, EHF (Homo sapiens, UniProt Q9NZC4 1-300)
T5 sequence: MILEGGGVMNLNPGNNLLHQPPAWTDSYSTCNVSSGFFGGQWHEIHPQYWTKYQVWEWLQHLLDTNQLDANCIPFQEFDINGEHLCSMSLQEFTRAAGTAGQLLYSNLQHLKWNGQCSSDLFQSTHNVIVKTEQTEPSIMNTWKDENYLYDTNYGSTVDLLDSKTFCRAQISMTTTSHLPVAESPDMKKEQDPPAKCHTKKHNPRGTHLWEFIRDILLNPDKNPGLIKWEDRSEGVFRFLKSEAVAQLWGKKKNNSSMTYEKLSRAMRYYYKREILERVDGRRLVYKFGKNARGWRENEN
Procedure, shortened: as §1

SPI1 = SPI1 (Homo sapiens, UniProt P17947 1-270)
Procedure, shortened: as §1

SPIB = SPIB (Homo sapiens, UniProt Q01892 1-262)
Sequence of SPIB (Q01892 whole entry): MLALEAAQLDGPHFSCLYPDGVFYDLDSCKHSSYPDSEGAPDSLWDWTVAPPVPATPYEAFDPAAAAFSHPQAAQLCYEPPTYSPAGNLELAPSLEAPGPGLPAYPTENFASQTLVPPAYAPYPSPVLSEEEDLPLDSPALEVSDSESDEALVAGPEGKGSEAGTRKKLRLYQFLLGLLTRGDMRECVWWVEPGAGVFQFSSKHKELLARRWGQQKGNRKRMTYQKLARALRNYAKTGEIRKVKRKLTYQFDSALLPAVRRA
Procedure, shortened: as §1

ELK3 = target: T6, ELK3 (Homo sapiens, UniProt P41970 1-407)
T6 sequence: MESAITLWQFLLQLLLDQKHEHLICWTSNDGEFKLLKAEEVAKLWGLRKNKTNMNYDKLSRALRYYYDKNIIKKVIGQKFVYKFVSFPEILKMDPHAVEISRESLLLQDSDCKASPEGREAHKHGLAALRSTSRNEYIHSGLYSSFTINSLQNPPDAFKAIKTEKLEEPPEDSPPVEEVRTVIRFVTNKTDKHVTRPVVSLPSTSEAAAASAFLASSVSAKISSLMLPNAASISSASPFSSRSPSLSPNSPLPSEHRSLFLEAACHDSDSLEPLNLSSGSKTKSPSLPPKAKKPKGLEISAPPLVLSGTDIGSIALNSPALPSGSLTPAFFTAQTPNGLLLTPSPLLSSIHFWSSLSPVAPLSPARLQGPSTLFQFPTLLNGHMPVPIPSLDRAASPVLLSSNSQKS
Procedure, shortened: as §1

FEV = target: T7, FEV (Homo sapiens, UniProt Q99581 1-238)
T7 sequence: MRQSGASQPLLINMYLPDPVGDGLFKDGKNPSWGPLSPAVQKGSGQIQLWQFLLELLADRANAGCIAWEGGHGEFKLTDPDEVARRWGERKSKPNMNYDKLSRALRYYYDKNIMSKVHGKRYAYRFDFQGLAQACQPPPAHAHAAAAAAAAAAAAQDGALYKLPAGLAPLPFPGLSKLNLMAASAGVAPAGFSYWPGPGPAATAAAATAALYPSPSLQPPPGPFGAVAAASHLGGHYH
Procedure, shortened: as §1

ETV5 = ETV5 (Homo sapiens, UniProt P41161 1-510)
Sequence of ETV5 (P41161 whole entry): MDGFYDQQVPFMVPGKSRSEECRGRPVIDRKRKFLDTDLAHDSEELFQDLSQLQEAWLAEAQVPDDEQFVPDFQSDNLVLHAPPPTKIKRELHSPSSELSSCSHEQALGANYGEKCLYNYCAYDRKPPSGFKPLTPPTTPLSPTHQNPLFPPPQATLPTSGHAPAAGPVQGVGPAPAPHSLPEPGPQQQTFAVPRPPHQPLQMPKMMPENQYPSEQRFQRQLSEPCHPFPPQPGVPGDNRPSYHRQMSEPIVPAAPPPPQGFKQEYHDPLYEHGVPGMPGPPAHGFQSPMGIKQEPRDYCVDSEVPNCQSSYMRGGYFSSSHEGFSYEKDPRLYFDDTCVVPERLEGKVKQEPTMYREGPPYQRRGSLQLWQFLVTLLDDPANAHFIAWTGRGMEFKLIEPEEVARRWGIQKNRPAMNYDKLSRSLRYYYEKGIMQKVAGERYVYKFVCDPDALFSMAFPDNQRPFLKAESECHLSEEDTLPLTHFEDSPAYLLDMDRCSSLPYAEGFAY
Procedure, shortened: as §1

SPIC = target: T8, SPIC (Homo sapiens, UniProt Q8N5J4 1-248)
T8 sequence: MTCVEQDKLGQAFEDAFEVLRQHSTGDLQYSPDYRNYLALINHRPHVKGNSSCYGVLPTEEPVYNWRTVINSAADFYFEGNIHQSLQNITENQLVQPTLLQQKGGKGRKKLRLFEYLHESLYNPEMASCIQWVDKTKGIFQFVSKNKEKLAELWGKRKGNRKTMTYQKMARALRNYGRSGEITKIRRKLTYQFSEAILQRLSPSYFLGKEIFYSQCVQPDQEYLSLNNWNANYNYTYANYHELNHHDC
Procedure, shortened: as §1

ELF4 = ELF4 (Homo sapiens, UniProt Q99607 1-663)
Sequence of ELF4 (Q99607 whole entry): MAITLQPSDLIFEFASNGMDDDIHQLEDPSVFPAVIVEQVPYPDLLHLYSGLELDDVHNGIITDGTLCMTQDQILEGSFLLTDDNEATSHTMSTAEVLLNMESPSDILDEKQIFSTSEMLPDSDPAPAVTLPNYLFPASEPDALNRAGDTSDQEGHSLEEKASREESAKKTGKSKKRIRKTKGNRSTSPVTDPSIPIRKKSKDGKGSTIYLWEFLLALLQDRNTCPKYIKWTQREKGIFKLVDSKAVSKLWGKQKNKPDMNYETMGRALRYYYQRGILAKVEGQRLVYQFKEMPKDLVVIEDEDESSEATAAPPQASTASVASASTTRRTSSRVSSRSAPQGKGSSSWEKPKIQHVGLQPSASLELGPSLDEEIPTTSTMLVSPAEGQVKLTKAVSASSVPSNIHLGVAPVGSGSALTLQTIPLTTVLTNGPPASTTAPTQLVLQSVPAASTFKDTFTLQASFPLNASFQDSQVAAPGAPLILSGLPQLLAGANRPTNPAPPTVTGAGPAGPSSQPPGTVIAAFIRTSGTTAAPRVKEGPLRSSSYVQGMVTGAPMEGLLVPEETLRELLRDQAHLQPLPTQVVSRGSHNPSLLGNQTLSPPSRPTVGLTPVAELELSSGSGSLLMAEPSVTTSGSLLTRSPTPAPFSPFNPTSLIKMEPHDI
Procedure, shortened: as §1

ELK4 = target: T9, ELK4 (Homo sapiens, UniProt P28324-2 1-405)
T9 sequence: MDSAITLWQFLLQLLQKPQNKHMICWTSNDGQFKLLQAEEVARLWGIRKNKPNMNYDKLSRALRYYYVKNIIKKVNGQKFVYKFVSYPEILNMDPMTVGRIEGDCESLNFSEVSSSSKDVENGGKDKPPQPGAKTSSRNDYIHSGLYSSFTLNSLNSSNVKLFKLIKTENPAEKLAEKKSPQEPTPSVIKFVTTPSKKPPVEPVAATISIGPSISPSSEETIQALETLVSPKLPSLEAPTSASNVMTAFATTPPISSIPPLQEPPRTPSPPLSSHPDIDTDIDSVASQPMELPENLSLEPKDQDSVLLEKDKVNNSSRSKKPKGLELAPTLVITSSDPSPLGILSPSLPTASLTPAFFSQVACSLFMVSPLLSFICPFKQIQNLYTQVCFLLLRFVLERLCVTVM
Procedure, shortened: as §1

ETV2 = target: T10, ETV2 (Homo sapiens, UniProt O00321 1-342)
T10 sequence: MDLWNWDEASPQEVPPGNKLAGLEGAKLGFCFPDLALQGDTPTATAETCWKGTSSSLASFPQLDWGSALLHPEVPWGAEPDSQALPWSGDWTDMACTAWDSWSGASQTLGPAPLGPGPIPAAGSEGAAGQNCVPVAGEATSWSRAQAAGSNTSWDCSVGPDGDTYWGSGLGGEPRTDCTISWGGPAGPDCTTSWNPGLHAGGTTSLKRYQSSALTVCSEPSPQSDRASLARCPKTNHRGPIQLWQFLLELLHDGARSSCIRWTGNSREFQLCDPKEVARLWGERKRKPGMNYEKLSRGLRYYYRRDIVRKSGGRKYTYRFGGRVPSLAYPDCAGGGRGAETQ
Procedure, shortened: as §1

ELF3 = target: T11, ELF3 (Homo sapiens, UniProt P78545 1-371)
T11 sequence: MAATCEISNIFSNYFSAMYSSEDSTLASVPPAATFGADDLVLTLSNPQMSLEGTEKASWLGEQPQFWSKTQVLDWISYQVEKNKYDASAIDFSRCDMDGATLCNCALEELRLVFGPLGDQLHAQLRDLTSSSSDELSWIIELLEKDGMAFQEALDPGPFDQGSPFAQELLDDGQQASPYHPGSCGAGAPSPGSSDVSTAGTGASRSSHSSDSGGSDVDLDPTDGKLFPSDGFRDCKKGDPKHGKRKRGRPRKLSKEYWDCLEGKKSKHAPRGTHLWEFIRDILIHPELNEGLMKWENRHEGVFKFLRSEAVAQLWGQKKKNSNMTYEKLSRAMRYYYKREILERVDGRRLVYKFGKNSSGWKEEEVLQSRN
Procedure, shortened: as §1

ETV1 = ETV1 (Homo sapiens, UniProt P50549 1-477)
Sequence of ETV1 (P50549 whole entry): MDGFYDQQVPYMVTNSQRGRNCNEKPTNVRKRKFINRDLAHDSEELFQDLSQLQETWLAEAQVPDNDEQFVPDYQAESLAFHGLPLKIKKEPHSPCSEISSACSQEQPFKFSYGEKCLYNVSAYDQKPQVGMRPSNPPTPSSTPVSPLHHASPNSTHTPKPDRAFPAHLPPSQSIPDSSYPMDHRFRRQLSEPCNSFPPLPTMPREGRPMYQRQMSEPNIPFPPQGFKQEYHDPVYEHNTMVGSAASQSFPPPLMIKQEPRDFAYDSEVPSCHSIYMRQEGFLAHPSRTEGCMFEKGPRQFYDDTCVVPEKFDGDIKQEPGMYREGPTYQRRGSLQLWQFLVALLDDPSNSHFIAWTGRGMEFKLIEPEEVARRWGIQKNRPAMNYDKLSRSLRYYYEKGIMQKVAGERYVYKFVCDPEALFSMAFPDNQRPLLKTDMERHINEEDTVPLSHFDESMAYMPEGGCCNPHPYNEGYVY
Procedure, shortened: as §1

Sequence | binding signal (FLI1) | binding signal (ELK1) | binding signal (GABPA) | binding signal (ERG) | binding signal (ELF1) | binding signal (EHF) | binding signal (SPI1) | binding signal (SPIB) | binding signal (ELK3) | binding signal (FEV) | binding signal (ETV5) | binding signal (SPIC) | binding signal (ELF4) | binding signal (ELK4) | binding signal (ETV2) | binding signal (ELF3) | binding signal (ETV1)
CACCCC | 1.2 fold enrichment (6-mer frequency, TF over GST control) | 1.3 fold enrichment (6-mer frequency, TF over GST control) | 1.35 fold enrichment (6-mer frequency, TF over GST control) | 1.22 fold enrichment (6-mer frequency, TF over GST control) | 1.28 fold enrichment (6-mer frequency, TF over GST control) | 1.19 fold enrichment (6-mer frequency, TF over GST control) | 1.24 fold enrichment (6-mer frequency, TF over GST control) | 1.32 fold enrichment (6-mer frequency, TF over GST control) | 1.31 fold enrichment (6-mer frequency, TF over GST control) | 1.22 fold enrichment (6-mer frequency, TF over GST control) | 1.18 fold enrichment (6-mer frequency, TF over GST control) | 1.41 fold enrichment (6-mer frequency, TF over GST control) | 1.18 fold enrichment (6-mer frequency, TF over GST control) | 1.47 fold enrichment (6-mer frequency, TF over GST control) | 1.13 fold enrichment (6-mer frequency, TF over GST control) | 1.11 fold enrichment (6-mer frequency, TF over GST control) | 1.28 fold enrichment (6-mer frequency, TF over GST control)
ACACAC | 1.24 fold enrichment (6-mer frequency, TF over GST control) | 1.13 fold enrichment (6-mer frequency, TF over GST control) | 1.21 fold enrichment (6-mer frequency, TF over GST control) | 1.22 fold enrichment (6-mer frequency, TF over GST control) | 1.19 fold enrichment (6-mer frequency, TF over GST control) | 1.23 fold enrichment (6-mer frequency, TF over GST control) | 1.14 fold enrichment (6-mer frequency, TF over GST control) | 1.19 fold enrichment (6-mer frequency, TF over GST control) | 1.12 fold enrichment (6-mer frequency, TF over GST control) | 1.18 fold enrichment (6-mer frequency, TF over GST control) | 1.15 fold enrichment (6-mer frequency, TF over GST control) | 1.23 fold enrichment (6-mer frequency, TF over GST control) | 1.21 fold enrichment (6-mer frequency, TF over GST control) | 1.21 fold enrichment (6-mer frequency, TF over GST control) | 1.33 fold enrichment (6-mer frequency, TF over GST control) | 1.23 fold enrichment (6-mer frequency, TF over GST control) | 1.17 fold enrichment (6-mer frequency, TF over GST control)
